{"source": "ChEMBL document CHEMBL1961873", "about": "“Compounds: GSK PKIS; Assays: Nanosyn kinase panel” (2012);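 further: reported value is a mean MARK4 inhibition at 1 µM, taken from the GSK PKIS screening set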"}
{"biological_target": "T1, MAP/microtubule affinity-regulating kinase 4 (Homo sapiens) (UniProt Q96L34)", "T1 sequence (whole entry)": "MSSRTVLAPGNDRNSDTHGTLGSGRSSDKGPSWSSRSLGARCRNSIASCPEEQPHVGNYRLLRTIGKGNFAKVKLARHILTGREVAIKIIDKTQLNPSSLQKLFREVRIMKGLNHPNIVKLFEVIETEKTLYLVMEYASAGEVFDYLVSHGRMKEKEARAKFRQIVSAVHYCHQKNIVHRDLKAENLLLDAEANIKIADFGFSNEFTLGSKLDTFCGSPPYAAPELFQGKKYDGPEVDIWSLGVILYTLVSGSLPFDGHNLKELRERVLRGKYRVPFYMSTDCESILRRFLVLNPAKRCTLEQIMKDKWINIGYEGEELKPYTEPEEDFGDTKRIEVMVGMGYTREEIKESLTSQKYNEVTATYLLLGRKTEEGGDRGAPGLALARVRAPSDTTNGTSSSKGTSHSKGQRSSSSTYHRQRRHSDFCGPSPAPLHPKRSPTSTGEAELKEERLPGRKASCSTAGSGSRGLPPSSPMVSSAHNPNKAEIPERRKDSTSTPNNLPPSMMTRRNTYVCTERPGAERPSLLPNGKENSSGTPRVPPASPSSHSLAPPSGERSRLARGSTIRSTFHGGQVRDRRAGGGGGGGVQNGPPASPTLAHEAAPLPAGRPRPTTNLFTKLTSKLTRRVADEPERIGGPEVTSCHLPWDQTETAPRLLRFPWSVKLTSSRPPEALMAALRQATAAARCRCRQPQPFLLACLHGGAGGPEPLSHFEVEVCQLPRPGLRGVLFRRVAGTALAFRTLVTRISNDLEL", "conditions": "at 1 µM", "units": {"inhibition": "%"}}
{"smiles": "COc1cc2c(cc1Nc1nc(Nc3ccsc3C(N)=O)c3cc[nH]c3n1)N(C(=O)CN(C)C)CCC2", "inhibition": 0.65}
{"smiles": "NS(=O)(=O)c1ccc(N/C=C2\\C(=O)Nc3ccc4ncsc4c32)cc1", "inhibition": 46.3}
{"smiles": "Fc1ccc(-c2ncn(C3CCNCC3)c2-c2ccnc(Oc3ccccc3)n2)cc1", "inhibition": 1.42}
{"smiles": "Nc1nonc1-c1nc2cnccc2n1C1CCCCC1", "inhibition": 10.8}
{"smiles": "NC(=O)c1sc(-n2cnc3cc(C(F)(F)F)ccc32)cc1OCc1ccccc1Br", "inhibition": 1.92}
{"smiles": "CCn1c(-c2nonc2N)nc2c(C#CC(C)(C)O)ncc(OCC3CCNCC3)c21", "inhibition": 54.5}
{"smiles": "COc1cccc(COc2cc(-n3cnc4ccccc43)sc2C(N)=O)c1", "inhibition": 1}
{"smiles": "CCn1c(-c2nonc2N)nc2c(C#CC(C)(C)O)ncc(OC[C@@H]3CCCN3)c21", "inhibition": 55.2}
{"smiles": "CCn1c(-c2nonc2N)nc2c(C#CC(C)(C)O)nc(O[C@@H](CN)c3ccccc3)cc21", "inhibition": 90.7}
{"smiles": "NS(=O)(=O)c1ccc(-c2ccc3c(NC(=O)C4CC4)n[nH]c3c2)cc1", "inhibition": 2.61}
{"smiles": "CCn1c(-c2nonc2N)nc2c(C#CCN)ncc(OCCCN)c21", "inhibition": 6.19}
{"smiles": "Cc1cc(-c2ccco2)cc(C)c1/C=C/c1cncc(-c2nn[nH]n2)c1", "inhibition": 1.35}
{"smiles": "COc1cccc(-n2ncc3c(N/N=C/c4ccncc4)ncnc32)c1", "inhibition": 5.01}
{"smiles": "COc1cc(C=NNc2ncnc3c2cnn3Cc2ccccc2)ccc1O", "inhibition": 3.25}
